± gives the standard deviation of the averaged measurements. In all, about 25,000 sequences were measured (“ln(normalized median fluorescence intensity)”: median about 8.6, highest 2% from about 10 on). The entries come from a sample that favours the highest values as a whole.
tested on: PfAP2-EXP AP2 domain (GST-tagged); experiment: gcPBM binding intensity (ln(normalized median fluorescence intensity)); higher = stronger DNA binding
Summary of the method: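 After 1 h on an Agilent 4 × 180k array of primer-extended double-stranded 36-bp intergenic genomic probes and negative controls, bound GST-tagged P. falciparum DNA-binding domains were detected with Alexa488 anti-GST antibody and scanned at 488 nm. The domains had been expressed in E. coli, and binding took place in 1× PBS with 1% milk, 0.2 mg/ml BSA, 0.5% salmon testes DNA and 0.03% Triton X-100. Binding intensity is the highest Masliner-normalised natural-log median intensity across replicate spots of either probe orientation.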

| Sequence | gcPBM binding intensity (ln) |
| --- | --- |
| TTTGAATAAAAACAAAAAATTAAATTAAATTAAATA [CACACA_negctrl_site312] | 8.15 ± 0.5 |
| TAAAATGTAATCTGAACACACATATTTTTTTAATAT [CACACA_site1768] | 8.12 ± 0.52 |
| TATTTATATAGACACACACACATATATTTATATTTT [CACACA_site7240] | 8.52 ± 0.45 |
| TGAAGAATATTTTTCACACATATATATATATATATA [CACACA_site6080] | 10.2 ± 0.38 |
| AAGAAATAAATACATACACACATATATAAATAAATA [CACACA_site7559] | 8.68 ± 0.18 |
| CATATACATACACATACACACATACACCCATACACA [CACACA_site8514] | 8.77 ± 0.55 |
| GAAGACAATTATATGTGTACATATATATACATATAT [XGTACX_site4630] | 8.44 ± 0.25 |
| ATAAATAAATAAGTACATATATATATGTATATATAT [TGCATGCA_negctrl_site223] | 8.775 ± 0.021 |
| CATTATTATTTTATAACACACACATATATATTATAT [CACACA_site8405] | 8.48 ± 0.34 |
| ATATAGTAAAATTATACACACATGAATTTTCCCATG [CACACA_site1770] | 8.48 ± 0.49 |
| GTATAATAAATGATAGCACACATATGTACTTATATA [CACACA_site8188] | 8.57 ± 0.25 |
| TAATCATTTTTAAATTGTACAATTTATATAATAAGT [XGTACX_site6081] | 8.5 ± 0.26 |
| AAAATTATATTTTATAGAAATTTAAATAAATATATA [GTGCAC_negctrl_site199] | 8.01 ± 0.38 |
| TCTATTAATGAATATACACACATTATATATATATAT [CACACA_site5410] | 10 ± 0.49 |
| TACAAAAAAAAATAAAATACATATATATATATATAT [XGTACX_negctrl_site608] | 10.3 ± 0.18 |
| ATGTGTATATATTATTGTACATATATATATATATAT [XGTACX_site4627] | 10.3 ± 0.2 |
| CATATAAAAGGACACACACACACATATATATATATA [CACACA_site4674] | 10 ± 0.43 |
| TCGAATATCTTATAGGTGCATCATAAATACATATGT | 8.69 ± 0.28 |
| TATACATATTTGTATTGTACATAAACTAAATCTTCA [XGTACX_site610] | 8.21 ± 0.36 |
| ATATATATATATGTATGTACACATATTTTTTAACTT [XGTACX_site431] | 10.42 ± 0.042 |
| TATATATAGCATATTTCACACACACCGAATGAATAT [CACACA_site9182] | 8.64 ± 0.36 |
| TAATTTAAAATATATAGTACACACGTGAACACAAAT [XGTACX_site792] | 8.89 ± 0.45 |
| TAAATTTAGAAACACACACACATATATATATATATA [CACACA_site847] | 10.3 ± 0.4 |
| GGCATACACAGACACACACACACACCCACATATATA [CACACA_site591] | 8.79 ± 0.4 |
| TATATATATATAATGTGTACACAAATATATATTATA [XGTACX_site8786] | 9.74 ± 0.23 |

| Sequence | gcPBM binding intensity (ln) |
| --- | --- |
| TTTTCATTTTTCTTTACACACATATATTTATTTATA [CACACA_site7119] | 8.94 ± 0.4 |
| ATATTAATTCGTTTTGTACACACATAATGAATAATT [CACACA_site8701] | 8.43 ± 0.24 |
| ATTATAAATTAAAATACACACATATATACCTAATAT [CACACA_site5541] | 8.47 ± 0.4 |
| ACCATACATACATACACACACACACCCATATATATA [CACACA_site2917] | 8.94 ± 0.45 |
| TTTTTTTTTTTGATGGTGCAATATATTAAATAGAAA | 8.86 ± 0.28 |
| GACATAGTATTAAGTTGTACATATATAAAAATAAAT [XGTACX_site1583] | 8.65 ± 0.32 |
| TATCATTTTGTATATAGTACATATATAAAATCGTTA [XGTACX_site3875] | 8.35 ± 0.29 |
| CTAAAGTAAATTTAAGCACACACAACGAATTTTTAT [CACACA_site8599] | 8.65 ± 0.45 |
| GTGAGTGAAATATGCAAACACACACCCGAAAAATGT [CACACA_site3197] | 8.7 ± 0.57 |
| AGTTTATAGTGATATTGTACATATATATATATATAT [XGTACX_site572] | 10.2 ± 0.66 |
| AAATTTATAAAGAACACACACATATAAATATAAATA [CACACA_site6174] | 8.93 ± 0.49 |
| ATTTTATTTTCTCACACACACATATATATATATATA [CACACA_site5781] | 10.4 ± 0.4 |
| AAAAATAAGATATATACACACATATAAATATAAATA [CACACA_site7396] | 8.51 ± 0.38 |
| AATTAGATTTACTGAAGTACTTAATTTATTTTATTA [XGTACX_site3407] | 8.85 ± 0.34 |
| AAAAAAAAAAAATTCACACACATATAAAAAATTAAG [CACACA_site728] | 8.39 ± 0.45 |
| ATACATTCTAATACGTGTACATATATATATATATAT [XGTACX_site1881] | 10.2 ± 0.28 |
| TATTCTAGTCTGCTTACACACATATTTATATTTATA [CACACA_site7432] | 8.81 ± 0.54 |
| TAATATTGACTATATACACACATATAAATATAAATA [CACACA_site6414] | 8.4 ± 0.33 |
| TTCTAACTTTTAAACACACAAATATAAATAAGTATA [CACACA_site7473] | 8.29 ± 0.62 |
| TCGGGAGGGGGGAAGCGTACATATATAAAATTATTA [XGTACX_site4683] | 10.4 |
| ATTTATATTCCAATATGTACATATTTTCGTATAACC [XGTACX_site8507] | 8.88 ± 0.35 |
| TAAAAAAATAAATATACACACATATATATATATATA [CACACA_site1089] | 10.2 ± 0.29 |
| TTATATCTTATAAAATGTACATAAAATATATAATAT [XGTACX_site7647] | 8.52 ± 0.26 |
| TACATACACGGACACACACACATATATATATATATA [CACACA_site5883] | 10.2 ± 0.36 |
| TGCATTTATATCTTCACACATATATATATATATATA [CACACA_site4516] | 10.2 ± 0.42 |

| Sequence | gcPBM binding intensity (ln) |
| --- | --- |
| ATGTAGATATATATCTGTACGTATATGTAAATATTA [XGTACX_site1516] | 8.72 ± 0.35 |
| TATATTTTTTAAACCACACACAATATAGAGTATAAT [CACACA_site4510] | 8.66 ± 0.47 |
| ATAATAATATTTCTATGTACTTATTTTATGTATTAG [XGTACX_site1747] | 8.51 ± 0.4 |
| CATATATAAATATATACACACATACATACATACATA [CACACA_site5988] | 8.73 ± 0.3 |
| TATTATATATATGTTGACATATTTGTACACTCCACT [TGCATGCA_negctrl_site200] | 8.79 ± 0.61 |
| TACATAAACTTTATAACACACACTTATATATATATA [CACACA_site1106] | 9.86 ± 0.18 |
| TAAATACATAAATACACACACATATATATATATATA [CACACA_site5549] | 10.2 ± 0.35 |
| ACCCTATATGTAACTACACACCGCATATTGTTTACT [CACACA_site3071] | 9.19 ± 0.43 |
| TATTTAAAATATTAAATTTGTAAAGTTCGAGGGAAG [GTGCAC_negctrl_site337] | 8.52 ± 0.48 |
| CAGACATATTAAAAGAGTACATATATATATATATAT [XGTACX_site1158] | 10.3 ± 0.28 |
| GTTAGCTCGTTCGGAGCACACACATATATATATATA [CACACA_site8595] | 10.1 ± 0.45 |
| ATTTATGTTATTGTATGTACACAATATAATGTTATT [XGTACX_site5657] | 8.56 ± 0.32 |
| TAATATAACAAAAAAATAAAATAAAATAAAAAATAA [CACACA_negctrl_site109] | 8.4 ± 0.41 |
| TATTACACATATTATACACACATATATTATATATAT [CACACA_site4951] | 8.69 ± 0.25 |
| AATATATATATTAAATGTACATTACATAATTATATA [XGTACX_site3450] | 8.54 ± 0.43 |
| ATATATATATAATTATATAAAATATATCATATGTTA [XGTACX_negctrl_site47] | 9.37 ± 0.14 |
| AAAAAATTATAAAAGTGTACATATATATATATATAT [XGTACX_site154] | 10 ± 0.38 |
| ATATATATATATATATGTACTAAGAATTCTTTAAAA [XGTACX_site8476] | 10.3 ± 0.16 |
| GGGGGGGGAGGGTGAATACACACGTAATAATCATAA [CACACA_site1716] | 10.8 ± 0.15 |
| ATTAAAATATAAGTCACACATATATATATATATATA [CACACA_site6145] | 10.2 ± 0.33 |
| CAACACTTAGATTTTAAGTTCACTGGTTAATATATA [CACACA_negctrl_site707] | 8.12 ± 0.4 |
| TTTATATTCTTAAGTGTGCACTATATATATATATAT [GTGCAC_site9719] | 10.38 ± 0.049 |
| ATTTTTTTTTTTTTTTTGGGGGGGTATACTTTTAAA [CACACA_negctrl_site1020] | 11.2 ± 0.18 |
| TATAAACGTATAATATGTACACACACATATATACAA [XGTACX_site1686] | 8.43 ± 0.32 |
| TTACGATTATACAAAAGTACATGTATTACACAATAT [XGTACX_site5138] | 8.6 ± 0.33 |

| Sequence | gcPBM binding intensity (ln) |
| --- | --- |
| ATAAAAAAAAGAAAAACACACACATATATATATATA [CACACA_site8243] | 10.2 ± 0.16 |
| AAAAAAAAAAAAAACACACACATATATATATATATA [CACACA_site1891] | 10.2 ± 0.3 |
| ATATATTTTTACCATACACACATATAACAAATATAT [CACACA_site7706] | 8.75 ± 0.44 |
| TATAAAAAAAAAAAATATATATATATATAAATATAA [TGCATGCA_negctrl_site367] | 8.2 ± 0.31 |
| GAAATTAAATGACATACACACTATATTATATATTTT [CACACA_site5693] | 8.34 ± 0.35 |
| AGTATACATATATATACACACATATATATATATATA [CACACA_site300] | 10.2 ± 0.34 |
| GTATGTATATATGTATGTACTTATGTATCATTATTA [XGTACX_site2438] | 8.35 ± 0.26 |
| TTATTTTATTTTTTTGTGCACATATATATTTATAAA [GTGCAC_site9615] | 9.15 ± 0.21 |
| AAGAATATAATCTTCACACATATATATATATATATA [CACACA_site5927] | 10.2 ± 0.33 |
| TATATATATATATATTTTTTTTTTTTATGCACATGG [CACACA_negctrl_site1573] | 10.1 ± 0.36 |
| TATATATATAAATACACACACACACCCCAAAGCGTA [CACACA_site4211] | 9.18 ± 0.46 |
| TCAATAAATATACATACATGCATACATACATACATA [TGCATGCA_site197] | 8.72 ± 0.47 |
| TAAGGAAAAAGAAAAAGTACATTATATAATAAATAG [XGTACX_site3282] | 8.71 ± 0.46 |
| TTTATTATCTTATTCACACACATATATATATATATA [CACACA_site2869] | 10.2 ± 0.41 |
| ATAAATATGGAGCACACACACATAAACATACATATA [CACACA_site421] | 8.84 ± 0.67 |
| TGAAAAATGTAATGCTCACACATATATATATATATA [CACACA_site5213] | 10.2 ± 0.32 |
| TATACACATATATAAACACACAAAAAAAAAAAAAAA [CACACA_site7041] | 8.19 ± 0.63 |
| ATATATATATATATATGTACATATGTATGTGTTTGT [XGTACX_site397] | 9.93 ± 0.42 |
| CAATATAAAATAAAATGTACTTGTAGTAAAGGGATA [XGTACX_site1452] | 8.79 ± 0.35 |
| ATTTCCCCTTTTTATTGTACATTTTTATTTGTTACT [XGTACX_site4845] | 9.14 ± 0.64 |
| TATATATATATATATTGTACACATACATGTAGTTTT [XGTACX_site4848] | 10.2 ± 0.29 |
| ATCTCTTATATATTCACACACATATATATAATTATA [CACACA_site1502] | 8.85 ± 0.42 |

Reference: the supplement of paper PMC11417369
